High-throughput results as filed in PubChem BioAssay.
This is a sample that favours compounds with a hit; in the whole collection about 7.5% have one here.
SMN2 splice enh: increases expression of the SMN2 splice variant | 210,000 tested, 2.8% active | Potency, µM (titrated, usually from 46.1 µM), without a hit: at the top dose activity change, positive = activation, most hits filed as activators | HEK293 SMN2-luciferase splicing reporter, luminescence, 30-36 h; further: % of control where 0% means no effect; nearly all actives have a fitted effect of over 55% in size
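qHTS luciferase splicing reporter: luminescence rises when SMN2 exon 7 is included in transfected HEK293 cells. Compound exposure lasted 30-36 h at 37C, with 4.5 mM final sodium butyrate as control, followed by a ONE-Glo read.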
NPC1 prom act: NPC1 promoter activation; 320,000 tested, 2.4% active; Potency, µM (doses to about 9.22 µM), for inactives: top-dose activation, most hits filed as activators; AID 485313; Huh7 NPC1 promoter luciferase reporter, 24 h; further: % of control where 0% means no effect; nearly all actives have a fitted effect of over 60% in size
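In 1536-well qHTS, Huh7 cells harboring an NPC1 promoter–luciferase construct received compound for 24 h; activation was quantified by luminescence following luciferase reagent addition.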
ELG1 genotox: induces genotoxicity in HEK293T cells with luciferase-tagged ELG1; HEK293T ELG1-luciferase reporter, luminescence, 16 h; Potency, µM (titrated, usually from 46 µM), inactives show at the top dose activity change, positive = activation, hits mostly activators; 330,000 tested, 1.3% active; AID 504466; further: % of control where 0% means no effect; nearly all actives have a fitted effect of over 60% in size
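Cells (2,000/well) expressing the ELG1-luciferase fusion are dosed by pin tool and kept 16 hr at 37 °C, 5% CO2. Signal comes from ONE-Glo luciferase reagent after 30 min at room temperature.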
Luc counter: counter-screen: inhibitors of Kinase-Glo firefly luciferase | Q27757 | Kinase-Glo luciferase, ATP luminescence, 8 min | Potency, µM (series often up to 38.3 µM), without a hit: at the top dose activity change, negative = inhibition, most hits filed as inhibitors | 200,000 tested, 0.28% active; further: on the % scale 0 is the no-effect control and ±100 the full control effect; nearly all actives have a fitted effect of over 60% in size
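Inhibition of Kinase-Glo luciferase light generation was assessed at 10 uM ATP in pH 7.2 imidazole buffer, with luminescence measured after eight minutes at ambient temperature.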
FLuc modulator: inhibits or activates purified firefly luciferase, miR-21 counter-screen; 360,000 tested, 6.9% active; Potency, µM (doses to about 57.5 µM), inactives show at the top dose activity change, negative = inhibition, usual class: inhibitors; purified FLuc, Km substrates, luminescence inhibition; P08659;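 further: plate controls were vehicle for no effect and reference inhibitor for full effect; nearly all actives have a fitted effect of over 55% in size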
Target sequence (P08659 whole entry, looked up): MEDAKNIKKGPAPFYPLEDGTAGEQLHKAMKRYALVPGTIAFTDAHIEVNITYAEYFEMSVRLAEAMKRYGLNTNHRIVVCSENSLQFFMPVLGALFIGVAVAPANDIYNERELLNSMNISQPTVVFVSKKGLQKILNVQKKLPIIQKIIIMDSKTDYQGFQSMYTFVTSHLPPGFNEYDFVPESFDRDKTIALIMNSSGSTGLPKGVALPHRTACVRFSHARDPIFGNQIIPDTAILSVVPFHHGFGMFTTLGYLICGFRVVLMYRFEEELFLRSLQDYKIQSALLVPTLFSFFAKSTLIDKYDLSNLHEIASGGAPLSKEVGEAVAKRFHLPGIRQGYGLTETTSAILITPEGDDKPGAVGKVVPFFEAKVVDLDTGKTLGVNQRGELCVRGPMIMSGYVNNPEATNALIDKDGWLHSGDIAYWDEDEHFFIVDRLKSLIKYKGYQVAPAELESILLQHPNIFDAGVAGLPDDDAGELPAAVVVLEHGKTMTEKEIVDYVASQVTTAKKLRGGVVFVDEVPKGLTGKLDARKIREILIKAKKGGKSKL
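Purified P. pyralis luciferase, 10 nM final, with Km-level 10 uM D-luciferin and 10 uM ATP in 50 mM Tris acetate pH 7.5, 10 mM Mg acetate, 0.01% Tween-20, 0.05% BSA; 6-point qHTS titration about 60 µM downward; luminescence read.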
Rab9 prom act: activators of Rab9 promoter | Huh7 Rab9 promoter-luciferase reporter, luminescence, 24 h | Potency, µM (doses to about 9.22 µM), inactives show at the top dose activation, negative = inhibition, hits mostly activators | AID 485297 | 320,000 tested, 2.8% active; further: % of control where 0% means no effect; nearly all actives have a fitted effect of over 60% in size
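Luminescence from Amplite-detected luciferase (10 minutes, ambient) reports Rab9 promoter activation. Before that, stable Rab9-luciferase Huh7 cells (1500/well, reduced-serum OP-MEM I plus 10% FBS) were exposed to compound for 24 hours at 37C.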
The depositor's hits bear a star; ? = inconclusive; · = not tested or not shown; [ ] = another dose, or the depositor's remark. The call rests on the fitted dose curve; in most records, active means well fitted curve in the direction sought with a large enough effect; inconclusive means small, poorly fitted or top-dose-only effect, or another doubt; inactive means no such curve, though single readings can be large; an effect the other way counts as inactive or inconclusive. Potency means the concentration at half of the fitted maximal effect.

SMILES	SMN2 splice enh	NPC1 prom act	ELG1 genotox	Luc counter	FLuc modulator	Rab9 prom act
COc1ccc(O)c(/C=N/N=C2/C(=O)Nc3ccccc32)c1	-4%	-2%	5%	-5%	4.8µM*	1%
O=C(NC1CCCCCC1)C(=O)NC1CCCC1	13µM*	?	19%	-2%	?	2.2µM*
O=C(CCc1ccc(S(=O)(=O)N2CCOCC2)cc1)OCc1nc2ccccc2s1	-42%	-3%	?	4%	21µM*	6%
COc1cccc(NC(=O)c2ccnc(N3CCC(C(=O)NCc4ccccc4OC)CC3)c2)c1	·	20%	4%	·	-19%	30%
COCC(=O)NNC(=O)c1ccccc1OC	-9%	-2%	-1%	-1%	-5%	-3%
O=C1NC(=S)S/C1=C/c1ccc(Oc2cnccn2)cc1	1%	15%	2%	1%	21µM*	?
COc1ccc(C(=O)NCC(c2cccnc2)N2CCc3ccccc3C2)cc1 (stereo not drawn)	·	·	·	·	-1%	·
CCc1c(C)sc2nc3c(C(=O)N4CCOCC4)cc(C(=O)c4cc(F)ccc4O)cn3c(=O)c12	-50%	-6%	-12%	3%	-9%	-1%
COc1ccc(NC(=O)CSCC(=O)N2CCN(C(=O)c3ccco3)CC2)cc1	·	-3%	2%	·	-3%	-7%
CCc1ccccc1NC(=O)C1=C(C)C(=O)OC12CCCCCC2	·	·	·	·	-4%	·
COC(=O)CSc1ncccc1-c1nc2ccccc2[nH]1	11%	15%	?	-3%	13µM*	-1%
CC1(C)CC(=O)c2cc(OCC(=O)O)ccc2O1	-5%	-3%	5%	-7%	0%	2%
O=c1oc2ccccc2cc1-c1csc(NN=C2CCCCC2)n1	?	?	14%	-4%	13µM*	?
CCOC(=O)c1cc(CC)sc1NC(=O)CN1CCN(C(=O)c2ccco2)CC1	·	0%	-17%	·	6%	3%
O=C(CN1CCN(Cc2ccccc2Cl)CC1)N/N=C/C=C/c1ccco1	·	-4%	3%	·	-1%	-3%
c1ccc2c(OCCCN3CCCCCC3)cccc2c1	·	-1%	-13%	·	-2%	-8%
CC(CCn1cccn1)NC(=O)c1cc(COc2ccc(F)cc2Cl)on1 (stereo not drawn)	·	-2%	1%	·	17µM*	2%
Oc1ccc(Cl)cc1C=Nc1ccc(Br)cc1	·	-4%	4%	·	?	-1%
Cc1[nH]n(C(N)=S)c(=O)c1N=Nc1ccc(Br)cc1	·	3.5µM*	?	·	2.4µM*	2.8µM*
COc1ccc(NC(=O)CC2SC(=N)N(c3ccccc3)C2=O)c(OC)c1 (stereo not drawn)	5%	-10%	-1%	2%	2%	-8%
O=C(Nc1ccc(Br)cc1)c1cnn2c1NC(=C1CC1)C=C2C(F)F	·	·	·	·	1%	·
Cn1cc(Br)c(C(=O)N/N=C/c2cccc(OC3CSC3)c2)n1	6%	0%	8%	-10%	19µM*	13%
COc1ccc(-c2noc(CSc3nnc(-c4ccccc4)n3C)n2)cc1	-5%	2%	5%	-3%	21µM*	3%
O=S(=O)(/N=C(/NC(=S)Nc1ccccc1)c1ccccc1)c1ccc(Cl)cc1	·	22%	?	·	24µM*	27%
C/C=N\NC(=O)COc1cc(C)ccc1C	-4%	0%	-2%	0%	1%	-5%
CNC(=O)c1[nH]nc2c1CCc1cc(OC)ccc1-2	·	?	?	·	17µM*	5µM*
COc1ccc(OCC(=O)Nc2cccc(NC(=O)c3ccco3)c2)cc1	·	6%	-2%	-1%	12µM*	5%
O=C(N=Nc1c(O)n(Cc2ccccc2)c2ccccc12)c1ccc(O)cc1	?	?	?	-2%	0.95µM*	?
Cc1ccc(C#N)c(SCC(=O)Nc2nccs2)n1	1.8µM*	0.79µM*	1.8µM*	1%	-11%	0.45µM*
CC(=O)Oc1ccc(/C=C2/Oc3ccccc3C2=O)cc1	·	17%	?	·	3.8µM*	13%
